# Source: PubChem BioAssay (NCATS)
# Inconclusive results are not listed. Entries that show only a call come without a potency. Calls of active or inactive are those of the source. Calls follow the shape of the dose curve; as a rule, active = well fitted inhibition curve with a large enough effect; inconclusive = small, poorly fitted or top-dose-only effect; inactive = no such curve, though single readings can be large or run the other way.
# Biological target: Retinaldehyde dehydrogenase 3 (Homo sapiens) (UniProt P47895)
# Test: qHTS for Inhibitors of the Aldehyde Dehydrogenase Family (ALDH1A3) Primary screen (AID 2061315)
# Conditions: ALDH inhibition qHTS; series mostly up to 56 µM
row,SMILES,Potency
1,CC1(O)CC(O)C2(O)C=COC(O[C@@H]3O[C@H](CO)[C@@H](O)[C@H](O)[C@H]3O)C12 (stereo not given in full),inactive
2,CC(=O)O[C@@H]1[C@@H](O)[C@H](O[C@@H]2[C@@H](O)[C@@H](O)[C@H](O[C@H]3[C@H](O[C@H]4[C@H](O[C@H]5CC[C@@]6(C)C(CC[C@]7(C)C6CC=C6[C@@H]8CC(C)(C)CC[C@]8(C(=O)O)CC[C@]67C)[C@]5(C)CO)O[C@H](CO)[C@@H](O)[C@@H]4O)OC[C@@H](O)[C@@H]3O)O[C@H]2C)OC[C@H]1O (stereo not given in full),inactive
3,C/C(=C\CCC(C)CCO)C(=O)OC[C@H]1O[C@@H](O[C@@H]2OC=C(C(=O)O)[C@H]3CC[C@](C)(O)[C@@H]23)C(O)[C@@H](O)C1O (stereo not given in full),inactive
4,Cc1ncc(CCCN(C)C)cc1Nc1ncc2c(n1)-c1ccc(C(F)(F)F)cc1NC(=S)C2,inactive
5,OC[C@H]1O[C@@H](OCCc2ccccc2)[C@H](O[C@@H]2OC[C@@H](O)[C@H](O)[C@H]2O)[C@@H](O)[C@@H]1O,inactive
6,CC(C)=CCC/C(C)=C/CC/C(C)=C/CC[C@]1(C)CCc2cc(O)cc(C)c2O1,inactive
7,O=C1Nc2ccc(O)cc2O[C@H]1O[C@@H]1O[C@H](CO)[C@@H](O)[C@H](O)[C@H]1O,inactive
8,C[C@]1(O)CC[C@@H]2C(C(=O)O)=CO[C@@H](O[C@@H]3O[C@H](COC(=O)/C=C/c4ccc(O)c(O)c4)[C@@H](O)[C@H](O)[C@H]3O)[C@@H]21,inactive
9,Cn1cc(S(C)=O)c(=O)c2ccc(F)cc21 (stereo not given),inactive
10,Cn1nc(C(C)(C)C)cc1C(=O)N[C@@H](Cc1cccc(Cl)c1)C(=O)NCC#N,inactive
